Where “and” joins values, the source holds several entries; their conditions need not be identical. Equal values may be shown once. Where a structure was tested more than once in an assay, its records may differ in their call. Calls of active or inactive are those of the source. Unless noted, calls come from the whole dose curve.

The record followed here is PubChem BioAssay (Tox21).
% is set by controls: 0 for no effect and ±100 for the full control effect; potency is the fitted concentration of half-maximal effect.

Sequence of Estrogen receptor (Homo sapiens) (P03372 whole entry, looked up): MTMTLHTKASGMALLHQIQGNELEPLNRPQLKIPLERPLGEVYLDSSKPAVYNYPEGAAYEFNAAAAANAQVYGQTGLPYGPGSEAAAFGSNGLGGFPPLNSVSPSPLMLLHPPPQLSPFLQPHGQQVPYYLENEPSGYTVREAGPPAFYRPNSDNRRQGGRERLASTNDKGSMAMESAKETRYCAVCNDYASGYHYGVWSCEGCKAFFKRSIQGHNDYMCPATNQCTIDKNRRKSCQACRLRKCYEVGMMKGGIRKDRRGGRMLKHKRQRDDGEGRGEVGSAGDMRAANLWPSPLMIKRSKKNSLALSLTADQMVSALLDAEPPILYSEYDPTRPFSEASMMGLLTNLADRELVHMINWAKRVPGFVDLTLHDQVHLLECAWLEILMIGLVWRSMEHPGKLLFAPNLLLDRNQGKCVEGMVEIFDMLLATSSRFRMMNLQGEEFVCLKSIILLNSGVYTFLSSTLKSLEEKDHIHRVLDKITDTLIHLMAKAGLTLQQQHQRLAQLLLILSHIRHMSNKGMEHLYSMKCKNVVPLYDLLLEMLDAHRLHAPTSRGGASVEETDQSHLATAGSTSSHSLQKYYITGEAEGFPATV

The first assay concerns the target Estrogen receptor (Homo sapiens) (UniProt P03372). The assay can be described thus: qHTS assay to identify small molecule antagonists of the estrogen receptor alpha (ER-alpha) signaling pathway (AID 743069; active = well fitted curve in the direction sought with a large enough effect in the signal ratio in the repeat runs, not every such curve was filed as active; inconclusive = weak or mixed curves, or effect the other way; inactive = no such curve, though single readings can be large or run the other way; the % refers to the signal ratio). Conditions: HEK293 ER-alpha-UAS-bla, beta-lactamase ratio, antagonist mode; series mostly up to 69.4 µM; activity, negative = inhibition: at the top concentration. The essentials: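 Compound effects are measured against 17beta-estradiol stimulation in HEK293 cells with a UAS-controlled beta-lactamase reporter for ER-alpha. Exposure lasts 18 hr at 37C; LiveBLAzer B/G FRET substrate follows for 2 hr at room temperature.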
In the case of `Cc1cc(-c2ccc(N=Nc3ccc4c(S(=O)(=O)O)cc(S(=O)(=O)O)c(N)c4c3O)c(C)c2)ccc1N=Nc1ccc2c(S(=O)(=O)O)cc(S(=O)(=O)O)c(N)c2c1O`, the Potency result was “inactive”. Consider `O=C1c2ccccc2C(=O)C1c1ccc(F)cc1`, for which the “activity, negative = inhibition” value was 3.8% (inactive). With `O=C1CCC(c2ccc(-n3ccnc3)cc2)=NN1`, the “activity, negative = inhibition” value was 2.22% (inactive).

For the molecule `O=C1OC(=O)c2cc(-c3ccc4c(c3)C(=O)OC4=O)ccc21`, the “activity, negative = inhibition” value is 3.14% (inactive).

Take `CCOc1ccc([N+](=O)[O-])cc1`: the Potency was 55.8 µM [inconclusive] (active).

`CC(Cc1ccc(O)c(O)c1)C(C)Cc1ccc(O)c(O)c1` (configuration not stated): the Potency was 54.9 µM [inconclusive] (active).

Take `CCCCCCOC(=O)c1cccnc1`: the “activity, negative = inhibition” value was 5.47% (inactive).

Tested on in another assay: not listed separately
In words: qHTS assay to identify small molecule antagonists of the estrogen receptor alpha (ER-alpha) signaling pathway - cell viability counter screen (AID 743074). Note: nearly all actives have a fitted effect of over 45% in size. Conditions: ERalpha-bla HEK293 viability, CellTiter-Glo luminescence, 18 h; series mostly up to 69.4 µM; activity, negative = cytotoxicity: at the top concentration. On the technique in general: In qHTS, concentration-response curves come from the screen itself.
In the case of `CC1(C)C[C@@H]1C(=O)N/C(=C\CCCCSC[C@H](N)C(=O)O)C(=O)O`, the Potency entry was “inactive”. For the molecule `Clc1nc(C(Cl)(Cl)Cl)c(Cl)c(Cl)c1Cl`, the “activity, negative = cytotoxicity” value is -25.9% (inactive).

Consider `CC(=O)OCC(=O)[C@@]1(O)CC[C@H]2[C@@H]3C[C@H](C)C4=CC(=O)C=C[C@]4(C)[C@H]3[C@@H](O)C[C@@]21C`, for which the “activity, negative = cytotoxicity” value is 10.7% (inactive).

As for `CC(C)c1ccc2sc3ccccc3c(=O)c2c1`, the “activity, negative = cytotoxicity” value is -26.9% (inactive). Same read-out and setting: the figure for `CC(=O)Oc1cc(C(F)(F)F)ccc1C(=O)O` is 14.8% [at 32.6 µM] (inactive); for `N[C@H](C(=O)O)[C@@H]1CC(Cl)=NO1` it is -22.8% (inactive). `NCc1cccc(C2CCN(C(=O)c3ccc(C#Cc4ccccc4F)o3)CC2)c1`: the Potency is 54.9 µM (active).

As to `CC1CCCCN1CCCOC(=O)c1ccccc1` (configuration not stated), the “activity, negative = cytotoxicity” value is 5.03% (inactive). Turning to `COc1cc(/C=C/C(=O)CC(=O)/C=C/c2ccc(O)c(OC)c2)ccc1O`, the Potency result is “inactive and 49.3 µM (active)”. On the same count and under the same terms, in the case of `CSCC[C@H](NC(=O)[C@H](Cc1ccc(OS(=O)(=O)O)cc1)NC(=O)[C@@H](N)CC(=O)O)C(=O)NCC(=O)N[C@@H](Cc1c[nH]c2ccccc12)C(=O)N[C@@H](CCSC)C(=O)N[C@@H](CC(=O)O)C(=O)N[C@@H](Cc1ccccc1)C(N)=O` it was “inactive”.

As to `C=N[C@@H](C(=O)N[C@@H]1C(=O)N2[C@@H]1SC(C)(C)[C@@H]2C(=O)O)c1ccccc1`, the “activity, negative = cytotoxicity” value is 18% (inactive). Take `CN(C)CCc1c[nH]c2ccc(Cn3cncn3)cc12`: the “activity, negative = cytotoxicity” value was 24.3% (inactive).

In the case of `FC(F)(F)COCC(F)(F)F`, the “activity, negative = cytotoxicity” value is 15.2% (inactive). Consider `CCCCCCCCCC[N+](C)(CCCCCCCCCC)CCC[Si](OC)(OC)OC`, for which the Potency is 49 µM (active). As for `N[C@@H](Cc1ccc(O)c(O)c1)C(=O)O`, the “activity, negative = cytotoxicity” value is 7.61% (inactive).

With `C[C@@H]1C[C@H]2[C@@H]3C[C@H](F)C4=CC(=O)C=C[C@]4(C)[C@@]3(Cl)[C@@H](O)C[C@]2(C)[C@H]1C(=O)COC(=O)C(C)(C)C`, the “activity, negative = cytotoxicity” value is -8.36% (inactive). Same read-out and setting: in the case of `O=C1OC(O)C(C(Cl)Cl)=C1Cl` (configuration not stated) it was -23.7% [at 79.1 µM] (inactive); in that of `NC(N)=NCCCCN=C(N)N`, -4.22% (inactive). Take `NC(=O)CC[C@@H]1NC(=O)[C@H](Cc2ccccc2)NC(=O)[C@H](Cc2ccc(O)cc2)NC(=O)[C@@H](N)CSSC[C@@H](C(=O)N2CCC[C@H]2C(=O)N[C@@H](CCCN=C(N)N)C(=O)NCC(N)=O)NC(=O)[C@H](CC(N)=O)NC1=O`: the Potency result is “inactive”. `Cc1c(N)nc([C@H](CC(N)=O)NC[C@H](N)C(N)=O)nc1C(=O)N[C@H](C(=O)N[C@H](C)[C@@H](O)[C@H](C)C(=O)N[C@H](C(=O)NCCc1nc(-c2nc(C(=O)NCCCCN=C(N)N)cs2)cs1)[C@@H](C)O)[C@@H](O[C@@H]1O[C@@H](CO)[C@@H](O)[C@H](O)[C@@H]1O[C@H]1O[C@H](CO)[C@@H](O)[C@H](OC(N)=O)[C@@H]1O)c1cnc[nH]1`: the Potency result was “inactive”. On the same count and under the same terms, the figure for `CC[C@@H](C(=O)[C@@H](C)[C@@H](O)[C@H](C)CCc1ccc(C)c(O)c1C(=O)O)[C@H]1O[C@](CC)([C@H]2CC[C@](O)(CC)[C@H](C)O2)C[C@@H]1C` is 19 µM (active).

Consider `CCC(NC(C)C)C(O)c1ccc(O)c(O)c1` (configuration not stated), for which the “activity, negative = cytotoxicity” value is 7.01% (inactive). `CC(C)C[C@H](NC(=O)[C@@H](COC(C)(C)C)NC(=O)[C@H](Cc1ccc(O)cc1)NC(=O)[C@H](CO)NC(=O)[C@H](Cc1c[nH]c2ccccc12)NC(=O)[C@H](Cc1cnc[nH]1)NC(=O)[C@@H]1CCC(=O)N1)C(=O)N[C@@H](CCCN=C(N)N)C(=O)N1CCC[C@H]1C(=O)NNC(N)=O`: the Potency entry is “inactive”.

As for `CC(=O)OCC1=C(C(=O)O)N2C(=O)[C@@H](NC(=O)Cc3ccccc3)[C@H]2SC1`, the “activity, negative = cytotoxicity” value is 13.8% (inactive). On the same count and under the same terms, in the case of `NS(=O)(=O)c1cc(Cl)c(Cl)c(S(N)(=O)=O)c1` it was 14.7% [at 32.6 µM] (inactive); in that of `O=c1[nH]c(=O)n([C@H]2C[C@H](O)[C@@H](CO)O2)cc1/C=C/Br`, 17.9% (inactive). In the case of `C[C@H]1O[C@@H](O[C@H]2CC[C@@]3(C)[C@H](CC[C@@H]4[C@@H]3C[C@@H](O)[C@]3(C)[C@@H](C5=CC(=O)OC5)CC[C@]43O)C2)C[C@H](O)[C@@H]1O[C@H]1C[C@H](O)[C@H](O[C@H]2C[C@H](O)[C@H](O[C@@H]3O[C@H](CO)[C@@H](O)[C@H](O)[C@H]3O)[C@@H](C)O2)[C@@H](C)O1`, the Potency is 0.268 µM (active). Take `Oc1ccc(Cl)c2c1CCC2`: the “activity, negative = cytotoxicity” value is 13.3% (inactive). As to `N[C@H](CO)C(=O)O`, the “activity, negative = cytotoxicity” value was 22.5% (inactive). Still for that read-out and setting: in the case of `CC1(C)S[C@@H]2[C@H](NC(=O)[C@H](N)c3ccc(O)cc3)C(=O)N2[C@H]1C(=O)O` it was 4.01% (inactive).
